# Measured values reported in PubChem BioAssay.
# The source made the active and inactive calls.
# How the values were obtained:
# [1] = molecular target: Albumin (Bos taurus) (UniProt P02769); test: bovine serum albumin binders on microarray, profiling panel, artefact control for SMM control protein annotation, biochemical, small-molecule microarray, Alexa647 label, 635/667 nm fluorescence (AID 1118); settings: BSA-A647 binding, fluorescence 635 nm, higher = more signal;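 also: score merges 667 nm emission intensity and signal-to-noise per printed compound spot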
# Albumin (Bos taurus), sequence (P02769 whole entry, looked up): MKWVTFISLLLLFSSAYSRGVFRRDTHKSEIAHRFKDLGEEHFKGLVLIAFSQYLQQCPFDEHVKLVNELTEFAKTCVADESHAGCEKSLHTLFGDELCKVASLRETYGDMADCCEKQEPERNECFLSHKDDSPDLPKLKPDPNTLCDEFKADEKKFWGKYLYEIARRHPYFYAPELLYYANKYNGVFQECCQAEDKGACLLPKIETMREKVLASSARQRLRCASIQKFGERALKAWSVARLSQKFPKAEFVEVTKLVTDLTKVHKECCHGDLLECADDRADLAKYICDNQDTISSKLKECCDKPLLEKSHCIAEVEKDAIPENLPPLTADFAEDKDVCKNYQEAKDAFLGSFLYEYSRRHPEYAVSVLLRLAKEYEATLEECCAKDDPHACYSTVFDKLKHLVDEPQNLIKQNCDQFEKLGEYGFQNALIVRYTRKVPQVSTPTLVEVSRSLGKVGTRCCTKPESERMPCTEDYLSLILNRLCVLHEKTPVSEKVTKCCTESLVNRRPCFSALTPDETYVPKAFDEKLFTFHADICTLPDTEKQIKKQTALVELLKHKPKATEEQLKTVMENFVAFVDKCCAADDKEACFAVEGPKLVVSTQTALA
# [2] = small-molecule microarray binders of probe aXIP, primary screen, biochemical, NeuroSMM set, 635/667 nm fluorescence (AID 1119); settings: higher = more signal, called active from +8 up or from −8 down;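 also: probe is the protein aXip251-270 applied at 1 µg/mL to compound-printed slides; binding of probe to printed compounds measured as 667 nm fluorescence plus signal to noise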
# [3] = small-molecule binders of probe aNOTCH3, primary screen, biochemical, small-molecule microarray, 635/667 nm fluorescence (AID 1120); settings: higher = more signal;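 also: probe is a biotin-tagged antibody raised against NOTCH3 rather than NOTCH3 protein; score merges spot fluorescence near 667 nm with spot signal to noise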
# [4] = small-molecule binders of probe aNOTCH2, primary screen, biochemical, small-molecule microarray, 635/667 nm fluorescence (AID 1121); settings: higher = more signal;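 also: score merges feature fluorescence read at 667 nm with its signal to noise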
# [5] = molecular target: Carbonic anhydrase 2 (Homo sapiens) (UniProt P00918); test: CAII small-molecule binders, profiling panel, biochemical, small-molecule microarray, Alexa647-labelled CAII (AID 1122); settings: CAII-A647 binding fluorescence, higher = more signal
# [6] = COS7 lysate on small-molecule microarray, probe aHis, 635 nm (AID 1123); settings: COS7 cell lysate, fluorescence, higher = more signal;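 also: z-score combines 667nm fluorescence intensity with signal-to-noise per printed compound spot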
# [7] = compound binding in COS7 lysate, probe aLAP1, primary screen, cell lysate, small-molecule microarray (AID 1124); settings: probe aLAP1, fluorescence, higher = more signal;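 also: lysate comes from COS7 cells expressing LAP1 and is applied at 0.3 µg/mL; score merges spot fluorescence near 667 nm with signal-to-noise over triplicate slides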
# [8] = test system: Sam68 (KHDRBS1); test: Sam68 small-molecule binders, primary screen, biochemical, small-molecule microarray, 635 nm fluorescence (AID 1125); settings: small-molecule microarray binding, higher = more signal;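 also: score merges 667 nm channel intensity with signal to noise over triplicate slides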
# [9] = test system: Chordin-like protein 2 (CHRDL2); test: CHRDL2 small-molecule binders, primary screen, biochemical, small-molecule microarray, 635 nm fluorescence (AID 1126); settings: small-molecule microarray binding, fluorescence 635 nm; higher = more signal;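 also: printed compound slides probed with Chrdl2 protein at 4 µg/mL for 1 h at 4 C; score merges 667 nm emission intensity with signal to noise over three replicate slides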
# [10] = molecular target: Concanavalin-A (Canavalia ensiformis) (UniProt P02866); test: ConA small-molecule binders, primary screen, artefact control for SMM control protein annotation, biochemical, small-molecule microarray, Alexa647 label, 635 nm (AID 1127); settings: ConA-A647 binding fluorescence, higher = more signal;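 also: z combines 667 nm emission intensity with signal-to-noise across three replicate slides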
# Concanavalin-A (Canavalia ensiformis), sequence (P02866 whole entry, looked up): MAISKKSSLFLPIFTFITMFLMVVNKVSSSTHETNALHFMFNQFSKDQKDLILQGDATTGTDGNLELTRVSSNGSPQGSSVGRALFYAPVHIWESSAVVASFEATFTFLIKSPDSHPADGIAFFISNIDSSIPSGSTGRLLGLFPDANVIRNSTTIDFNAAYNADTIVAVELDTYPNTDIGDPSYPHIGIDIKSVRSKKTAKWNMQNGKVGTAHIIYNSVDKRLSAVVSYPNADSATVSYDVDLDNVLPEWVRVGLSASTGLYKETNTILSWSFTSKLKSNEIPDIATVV
# [11] = anti-His antibody binders, primary screen, artefact control for SMM control protein annotation, biochemical, small-molecule microarray, 635 nm fluorescence (AID 1128); settings: anti-His Alexa647 antibody binding, higher = more signal;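 also: score merges feature fluorescence with signal-to-noise for each printed compound spot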
# [12] = test system: Human papillomavirus type 1a E7 protein (residues 1-88); test: HPV1a E7 small-molecule binders, primary screen, biochemical, small-molecule microarray, residues 1-88, 635 nm (AID 1129); settings: small-molecule microarray binding, fluorescence 635 nm; higher = more signal
# [13] = molecular target: Focal adhesion kinase 1 (Homo sapiens) (UniProt Q05397); test: small-molecule microarray binders of FAK, primary screen, biochemical, 635/667 nm fluorescence, BSA, DTT (AID 1130); settings: PTK2 binding, 635 nm fluorescence, higher = more signal;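 also: composite of spot emission at 667 nm and signal to noise over triplicate slides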
# Focal adhesion kinase 1 (Homo sapiens), sequence (Q05397 whole entry, looked up): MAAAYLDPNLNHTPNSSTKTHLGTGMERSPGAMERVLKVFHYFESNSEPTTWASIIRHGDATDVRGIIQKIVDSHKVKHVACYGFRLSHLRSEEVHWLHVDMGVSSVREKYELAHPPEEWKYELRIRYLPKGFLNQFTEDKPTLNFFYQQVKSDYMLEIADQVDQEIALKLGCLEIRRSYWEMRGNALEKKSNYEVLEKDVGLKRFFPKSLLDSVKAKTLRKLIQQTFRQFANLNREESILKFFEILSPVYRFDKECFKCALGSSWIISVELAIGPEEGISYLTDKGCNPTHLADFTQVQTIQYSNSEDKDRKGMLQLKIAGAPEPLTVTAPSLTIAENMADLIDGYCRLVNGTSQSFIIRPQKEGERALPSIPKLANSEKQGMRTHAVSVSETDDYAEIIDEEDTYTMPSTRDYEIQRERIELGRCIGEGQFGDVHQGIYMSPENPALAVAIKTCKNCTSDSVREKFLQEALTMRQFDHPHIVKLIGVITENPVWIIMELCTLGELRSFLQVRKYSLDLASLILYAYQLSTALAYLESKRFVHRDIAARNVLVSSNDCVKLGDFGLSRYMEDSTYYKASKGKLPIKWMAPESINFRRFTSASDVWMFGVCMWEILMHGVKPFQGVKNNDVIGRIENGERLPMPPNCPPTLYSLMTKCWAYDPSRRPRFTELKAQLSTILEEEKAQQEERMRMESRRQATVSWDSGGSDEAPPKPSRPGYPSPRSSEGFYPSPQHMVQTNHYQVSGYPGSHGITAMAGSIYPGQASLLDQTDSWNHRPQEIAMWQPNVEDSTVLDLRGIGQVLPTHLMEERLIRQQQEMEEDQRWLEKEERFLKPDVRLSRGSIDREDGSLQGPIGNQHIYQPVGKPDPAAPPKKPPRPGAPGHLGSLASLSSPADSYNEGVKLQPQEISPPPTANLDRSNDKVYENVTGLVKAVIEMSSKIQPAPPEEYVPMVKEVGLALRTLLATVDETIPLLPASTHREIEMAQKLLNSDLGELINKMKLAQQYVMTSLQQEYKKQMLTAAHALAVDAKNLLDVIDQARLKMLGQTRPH
# [14] = test system: Fibrinogen (Alexa647-labelled); test: fibrinogen binders on compound microarrays, profiling panel, artefact control for SMM control-protein annotation, biochemical, small-molecule microarray, 635/667 nm fluorescence (AID 1131); settings: fibrinogen-A647 binding fluorescence, higher = more signal;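 also: z-score merges 667 nm fluorescence with per-spot signal-to-noise over triplicate slides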
# [15] = molecular target: Follistatin (Homo sapiens) (UniProt P19883); test: follistatin binders on small-molecule microarrays, primary screen, biochemical, small-molecule microarray, 635/667 nm fluorescence (AID 1132); settings: FST binding, 635 nm fluorescence, higher = more signal
# Follistatin (Homo sapiens), sequence (P19883 whole entry, looked up): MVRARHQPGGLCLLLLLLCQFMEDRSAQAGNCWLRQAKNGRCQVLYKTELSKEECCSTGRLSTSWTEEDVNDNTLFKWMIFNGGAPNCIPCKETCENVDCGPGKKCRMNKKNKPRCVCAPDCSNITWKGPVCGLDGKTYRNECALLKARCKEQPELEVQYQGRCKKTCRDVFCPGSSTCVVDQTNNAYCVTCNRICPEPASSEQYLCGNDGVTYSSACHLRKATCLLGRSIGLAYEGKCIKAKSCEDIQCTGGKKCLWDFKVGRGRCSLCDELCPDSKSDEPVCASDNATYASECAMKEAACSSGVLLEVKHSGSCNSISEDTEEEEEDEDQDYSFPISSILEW
# [16] = molecular target: Fibroblast growth factor 2 (Homo sapiens) (UniProt P09038); test: FGF2 binders on small-molecule microarrays, primary screen, biochemical, small-molecule microarray, 635/667 nm fluorescence (AID 1133); settings: small-molecule microarray binding, FGF2, fluorescence 635/667; higher = more signal
# Fibroblast growth factor 2 (Homo sapiens), sequence (P09038 whole entry, looked up): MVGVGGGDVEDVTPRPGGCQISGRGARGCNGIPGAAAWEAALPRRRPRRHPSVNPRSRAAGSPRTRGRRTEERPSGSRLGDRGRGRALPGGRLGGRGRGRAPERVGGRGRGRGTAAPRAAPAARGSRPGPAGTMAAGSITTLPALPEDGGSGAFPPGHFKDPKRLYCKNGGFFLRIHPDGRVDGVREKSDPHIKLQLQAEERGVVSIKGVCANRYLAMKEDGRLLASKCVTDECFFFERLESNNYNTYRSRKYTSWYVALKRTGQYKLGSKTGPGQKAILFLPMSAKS
# [17] = mitochondrial membrane potential change in A549 cells, profiling panel, cell-based, JC-1 fluorescence, basal, 24 h, 100 nL (AID 1138); settings: higher = more signal;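 also: A549 lung adenocarcinoma cells under basal conditions with no added stimulus; test concentration not given here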
# [18] = test system: Lefty1; test: Lefty1 binders on small-molecule microarrays, primary screen, biochemical, small-molecule microarray, 635/667 nm fluorescence (AID 1139); settings: small-molecule microarray binding, fluorescence 635/667; higher = more signal
# [19] = test system: wheat germ agglutinin (Triticum aestivum), Alexa647-labelled; test: wheat germ agglutinin binders on compound microarrays, profiling panel, artefact control for SMM control-protein annotation, biochemical, small-molecule microarray, 635/667 nm fluorescence (AID 1140); settings: WGA-A647 binding, 635 nm fluorescence, higher = more signal;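 also: score merges 667 nm feature emission with signal to noise over triplicate slides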
# [20] = molecular target: Luciferin 4-monooxygenase (Photinus pyralis) (UniProt P08659); test: firefly luciferase enzyme inhibitors, primary screen, biochemical, luminescence, purified enzyme, 2006 set (AID 1141); settings: SteadyGlo luminescence, 30 min, higher = more signal, called active from +8 up or from −8 down;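 also: cell-free assay with purified firefly luciferase at 100 ng per well in PBS; test concentration not given here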
# Luciferin 4-monooxygenase (Photinus pyralis), sequence (P08659 whole entry, looked up): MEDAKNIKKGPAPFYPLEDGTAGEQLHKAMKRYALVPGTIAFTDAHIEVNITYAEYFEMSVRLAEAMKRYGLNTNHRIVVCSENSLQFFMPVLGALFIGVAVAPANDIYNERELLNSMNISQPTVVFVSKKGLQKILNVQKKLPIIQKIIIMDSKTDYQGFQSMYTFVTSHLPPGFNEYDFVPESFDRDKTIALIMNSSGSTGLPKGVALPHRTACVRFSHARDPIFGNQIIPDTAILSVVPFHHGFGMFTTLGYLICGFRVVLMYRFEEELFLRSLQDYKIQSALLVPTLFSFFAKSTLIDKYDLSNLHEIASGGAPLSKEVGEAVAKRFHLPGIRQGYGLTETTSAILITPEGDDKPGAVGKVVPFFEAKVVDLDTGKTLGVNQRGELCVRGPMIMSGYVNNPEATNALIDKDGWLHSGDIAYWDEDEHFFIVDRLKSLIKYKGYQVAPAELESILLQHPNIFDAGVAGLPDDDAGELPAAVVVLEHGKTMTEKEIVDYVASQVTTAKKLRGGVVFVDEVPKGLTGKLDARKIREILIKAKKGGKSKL
SMILES,composite z-score [1],composite Z-score [2],composite z-score [3],composite z-score [4],composite z-score [5],composite z-score [6],composite z-score [7],composite z-score [8],composite z-score [9],composite z-score [10],composite z-score [11],composite z-score [12],composite z-score [13],composite z-score [14],composite z-score [15],composite z-score [16],z-score [17],composite z-score [18],composite z-score [19],z-score [20]
Cc1ccc(S(=O)(=O)N[C@@H]2COC(=O)CC=C[C@@H](C)[C@H](NS(=O)(=O)c3ccc(C)cc3)COC(=O)[C@H](C)NC(=O)CC=C[C@H]2C)cc1,-0.953,-0.211 (inactive),-0.0647,-0.0808,-0.548,-1.18,-0.108,-1.17,0.835,-1.46,-0.563,-0.676,-0.1,-0.111,0.72,0.499,0.73,0.61,0.0658,-0.743 (inactive)
CCCCOC(OCCCC)C(O)CSc1ccc2ccccc2c1 (stereo not given),-0.196,-0.444 (inactive),0.0669,-0.0682,0.028,0.125,-0.0593,1.02,0.537,0.196,0.147,0.776,0.0661,0.329,0.586,0.296,0.428,0.489,0.264,-0.842 (inactive)
CCN1C(=O)[C@H]2[C@H]3[C@H](O)[C@H](O)CC(=NOC[C@@H](O)[C@H]4O[C@@H]5OC(C)(C)O[C@@H]5[C@H]4O)[C@@H]3CC[C@H]2C1=O,0.0226,-0.485 (inactive),-0.299,-0.0662,0.343,0.324,-0.203,-0.0334,-0.736,-0.406,-0.072,-0.144,-0.212,-0.0432,0.387,0.383,-0.548,0.0533,-0.0038,-0.819 (inactive)
COC(=O)[C@H](CCSC)NC(=O)CC=C[C@@H](C)CO,-0.245,-0.131 (inactive),-0.0651,-0.143,0.0952,1.42,-0.226,1.29,1.5,0.483,0.293,0.127,0.0533,-0.922,1.1,1.73,-1.08,1.6,-0.701,-0.08 (inactive)
CO[C@@H]1C=CCC(=O)N[C@@H](C)C(=O)OC[C@@H](NS(=O)(=O)c2ccc(C)cc2)[C@H](C)C=CCC(=O)OC[C@H]1C,-1.19,0.51 (inactive),-0.0898,-0.242,-0.662,-0.971,-0.0366,-0.583,1.07,-0.479,-0.605,-0.56,-0.0987,-0.14,0.833,0.638,-0.198,0.841,0.326,-0.567 (inactive)
CO[C@@H]1COC(=O)[C@H](COCc2ccccc2)NC(=O)CC=C[C@@H](C)[C@H](OC)COC(=O)[C@@H](C)NC(=O)CC=C[C@H]1C,-0.764,-0.0478 (inactive),0.127,-0.126,-0.557,-0.887,-0.184,0.0125,1.02,-3.28,-1.39,-1.64,-0.474,-1.65,1.07,1.16,1.27,0.979,-0.999,-0.963 (inactive)
O=C1C=C[C@@H](O)[C@@H]2[C@@H]3C(=O)N(c4cccc(Oc5ccccc5)c4)C(=O)[C@@H]3CC[C@@H]12,0.0329,-0.554 (inactive),-0.132,-0.176,-0.0169,-0.55,-0.239,0.184,0.417,0.19,0.959,0.548,-0.183,-0.127,0.464,-0.196,-0.774,0.478,0.228,-0.57 (inactive)
